Measured values: PubChem BioAssay (NCATS)
Records with an inconclusive call do not appear. Entries that show only a call come without a potency. Values without a mark were called inactive. Activity calls are given as the source filed them. Calls follow the shape of the dose curve; as a rule, active = well fitted cell-killing curve with a large enough effect; inconclusive = small, poorly fitted or top-dose-only effect, or effect the other way; inactive = flat fitted curve, though single readings scatter.

The compounds below were run on JEG-3 (assay: Primary qHTS to identify gynecologic anti-cancer compounds using libraries of approved drugs and bioactive compounds (AID 1345084; also: nearly all actives have a fitted effect of over 55% in size)). Conditions: Gynecologic cancer cell panel viability, ATPlite luminescence, 48 h; series mostly up to 57.5 µM.
Procedure, shortened: (§1)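 Cells, 1,000 per well, were allowed to settle for 16 h at 37 C before compound addition. Five concentrations were tested for 48 h, and viability was read by ATPlite luminescence after 15 min at room temperature.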
Potency is read from the fitted curve at half-maximal effect.

Row | SMILES | Potency | activity change, negative = cytotoxicity
1 | C[C@@]1(C(=O)Nc2ccc(F)nc2)CCCN1c1nc(Nc2cc(C3CC3)[nH]n2)c2cccn2n1 | inactive | –
2 | C=CC(=O)Nc1cccc(Sc2nc(Nc3ccc(N4CCN(C)CC4)cc3)ncc2Cl)c1 | inactive | –
3 | CC(C)CNc1ccnc(NCc2csc(-c3ccccc3)n2)n1 | inactive | –
4 | COc1ccnc(CS(=O)c2nc3ccc(OC(F)F)cc3[nH]2)c1OC (stereo not drawn) | inactive | –
5 | Cc1c(C(=O)Nc2ccc(N3C[C@@H](C)O[C@@H](C)C3)nc2)cccc1-c1ccc(OC(F)(F)F)cc1 | inactive | –
6 | Cc1cc(-c2ncc(CC(=O)Nc3ccc(-c4cnccn4)cn3)cc2C)ccn1 | inactive | –
7 | Clc1ccc(C2(c3ccc(-c4cn[nH]c4)cc3)CCNCC2)cc1 | inactive | –
8 | CN1c2ccccc2C(=O)N2CCc3c([nH]c4ccccc34)C21 (stereo not drawn) | 3.98 µM (active) | –
9 | CCn1c(-c2nonc2N)nc2cncc(CNC3CCNCC3)c21 | inactive | –
10 | CC[C@H](CC#N)OC(=O)N[C@@H](C)c1cccc(NC(=O)Nc2ccc(-c3cnco3)c(OC)c2)c1 | inactive | –
11 | CCN(CCO)CCCOc1ccc2c(Nc3cc(CC(=O)Nc4cccc(F)c4)[nH]n3)ncnc2c1 | inactive | –
12 | NC(=O)c1noc([C@H](CCCC2CCCCC2)CC(=O)NO)n1 | inactive | –
13 | N#CC1(c2cccc(C(=O)Nc3cc(Oc4ccc5nc(NC(=O)C6CC6)sc5n4)ccc3F)c2Cl)CC1 | inactive | –
14 | O=C(CCCN1CCN(c2ccc(F)cc2)CC1)NC1c2ccccc2CSc2ccccc21 (stereo not drawn) | inactive | –
15 | CN1CCc2c(n(Cc3ccc(C(=O)NO)cc3)c3ccccc23)C1 | inactive | –
16 | O=C(Nc1cccc2c(=O)cc(-c3nn[nH]n3)oc12)c1ccc(OCCCCc2ccccc2)cc1 | inactive | –
17 | C[C@H](c1ccc(F)cc1CCCC(=O)O)N(c1cc(F)ccc1F)S(=O)(=O)c1ccc(Cl)cc1 | inactive | –
18 | COc1nccc(-c2c(-c3ccc(F)cc3)ncn2C2CCC(O)CC2)n1 (stereo not drawn) | inactive | –
19 | CN[C@@H](C)[C@H]1[C@H](O)C[C@@]2(C)[C@@H]3CC[C@H]4C(C)(C)[C@@H](NC)CC[C@@]45C[C@@]35CC[C@]12C | – | 6.85% [at 11.6 µM]
20 | C[C@@H]1CCO[C@H]2Cn3cc(C(=O)NCc4ccc(F)cc4F)c(=O)c(O)c3C(=O)N12 | inactive | –
21 | O=C1NC(=O)C(c2cnc3ccccn23)=C1c1cn2c3c(cccc13)CN(C(=O)N1CCOCC1)CC2 | inactive | –
22 | O=C(Nc1ccc(OC(F)(F)F)cc1)c1sccc1NCc1ccnc2ccccc12 | inactive | –
23 | CC(=O)Nc1cccc(-n2c(=O)n(C3CC3)c(=O)c3c(Nc4ccc(I)cc4F)n(C)c(=O)c(C)c32)c1 | inactive | –
24 | C[C@@H](N)c1ccc(C(=O)Nc2ccnc3[nH]ccc23)cc1 | inactive | –
25 | Nc1ccc(-c2ccc3ncc4ccc(=O)n(-c5cccc(C(F)(F)F)c5)c4c3c2)cn1 | 8.91 µM (active) | –
26 | Cc1cnc(CNC(=O)c2c(=O)c3ccc(N4CCCN(C)CC4)nc3n3c2sc2ccccc23)cn1 | – | -3.1% [at 11.6 µM]
27 | COc1ccc(-c2nc3ccc(C4=NNC(=O)CC4C)cc3[nH]2)cc1 (stereo not drawn) | inactive | –
28 | CN(C)CCCNC(=O)c1ccc(-c2cc(O)c3ncccc3c2)cc1 | inactive | –
29 | CCC(=O)N1CCN(c2ccc(-n3c(=O)ccc4cnc5ccc(-c6cnc7ccccc7c6)cc5c43)cc2C(F)(F)F)CC1 | – | -16.3% [at 11.6 µM]
30 | COc1nccc(-c2c(-c3ccc(F)cc3)ncn2C2CCNCC2)n1 | inactive | –

Each compound was assayed on OV90 in the same assay as above. Conditions: Gynecologic cancer cell panel viability, ATPlite luminescence, 48 h; series mostly up to 57.5 µM.
Procedure, shortened: as §1

Row | SMILES | Potency | activity change, negative = cytotoxicity
31 | C=CC(=O)Nc1cccc(Sc2nc(Nc3ccc(N4CCN(C)CC4)cc3)ncc2Cl)c1 | inactive | –
32 | Cc1c(C(=O)Nc2ccc(N3C[C@@H](C)O[C@@H](C)C3)nc2)cccc1-c1ccc(OC(F)(F)F)cc1 | inactive | –
33 | Cc1cc(-c2ncc(CC(=O)Nc3ccc(-c4cnccn4)cn3)cc2C)ccn1 | inactive | –
34 | NC(=O)c1noc([C@H](CCCC2CCCCC2)CC(=O)NO)n1 | inactive | –
35 | CN1CCc2c(n(Cc3ccc(C(=O)NO)cc3)c3ccccc23)C1 | inactive | –
36 | C[C@H](c1ccc(F)cc1CCCC(=O)O)N(c1cc(F)ccc1F)S(=O)(=O)c1ccc(Cl)cc1 | inactive | –
37 | C[C@@H](N)c1ccc(C(=O)Nc2ccnc3[nH]ccc23)cc1 | inactive | –
38 | Cc1cnc(CNC(=O)c2c(=O)c3ccc(N4CCCN(C)CC4)nc3n3c2sc2ccccc23)cn1 | – | 10.5% [at 11.6 µM]
39 | COc1ccc(-c2nc3ccc(C4=NNC(=O)CC4C)cc3[nH]2)cc1 (stereo not drawn) | inactive | –

What follows are compounds tested on PA-1 in the same assay as above. Conditions: Gynecologic cancer cell panel viability, ATPlite luminescence, 48 h; series mostly up to 57.5 µM.
Procedure, shortened: as §1

Row | SMILES | Potency | activity change, negative = cytotoxicity
40 | C[C@@]1(C(=O)Nc2ccc(F)nc2)CCCN1c1nc(Nc2cc(C3CC3)[nH]n2)c2cccn2n1 | 5.01 µM (active) | –
41 | CC(C)CNc1ccnc(NCc2csc(-c3ccccc3)n2)n1 | 12.6 µM (active) | –
42 | COc1ccnc(CS(=O)c2nc3ccc(OC(F)F)cc3[nH]2)c1OC (stereo not drawn) | inactive | –
43 | CN1c2ccccc2C(=O)N2CCc3c([nH]c4ccccc34)C21 (stereo not drawn) | 7.08 µM (active) | –
44 | CCn1c(-c2nonc2N)nc2cncc(CNC3CCNCC3)c21 | inactive | –
45 | CC[C@H](CC#N)OC(=O)N[C@@H](C)c1cccc(NC(=O)Nc2ccc(-c3cnco3)c(OC)c2)c1 | 0.355 µM (active) | –
46 | N#CC1(c2cccc(C(=O)Nc3cc(Oc4ccc5nc(NC(=O)C6CC6)sc5n4)ccc3F)c2Cl)CC1 | 10 µM (active) | –
47 | O=C(CCCN1CCN(c2ccc(F)cc2)CC1)NC1c2ccccc2CSc2ccccc21 (stereo not drawn) | inactive | –
48 | O=C(Nc1cccc2c(=O)cc(-c3nn[nH]n3)oc12)c1ccc(OCCCCc2ccccc2)cc1 | inactive | –
49 | COc1nccc(-c2c(-c3ccc(F)cc3)ncn2C2CCC(O)CC2)n1 (stereo not drawn) | inactive | –
50 | CN[C@@H](C)[C@H]1[C@H](O)C[C@@]2(C)[C@@H]3CC[C@H]4C(C)(C)[C@@H](NC)CC[C@@]45C[C@@]35CC[C@]12C | – | -14% [at 11.6 µM]
51 | O=C1NC(=O)C(c2cnc3ccccn23)=C1c1cn2c3c(cccc13)CN(C(=O)N1CCOCC1)CC2 | inactive | –
52 | CC(=O)Nc1cccc(-n2c(=O)n(C3CC3)c(=O)c3c(Nc4ccc(I)cc4F)n(C)c(=O)c(C)c32)c1 | inactive | –
53 | CCC(=O)N1CCN(c2ccc(-n3c(=O)ccc4cnc5ccc(-c6cnc7ccccc7c6)cc5c43)cc2C(F)(F)F)CC1 | 0.126 µM (active) | –
